Data on 40 compounds can be found in PubChem BioAssay (Tox21).

Each structure is given as a SMILES string. The source made the active and inactive calls. Calls come from the whole dose curve; as a rule, active = well fitted activation curve with a large enough effect in the repeat runs; inconclusive = weak or mixed curves; inactive = flat fitted curve, though single readings scatter.
% is set by controls: 0 for no effect and ±100 for the full control effect; potency is the fitted concentration of half-maximal effect.

The test in a line: A CellTox Green Cytotoxicity Assay to monitor cytotoxicity in HEK293 cells - 0 hour (AID 1224869). Note: nearly all actives have a fitted effect of over 50% in size. The note with it: CellTox Green fluorescence; series mostly up to 76.8 µM; cytotoxicity: at the top concentration. The source says: National Center for Advancing Translational Sciences [NCATS]
NIH Chemical Genomics Center [NCGC]
U.S. Environmental Protection Agency [EPA]
National Institutes of Environmental Health Sciences [NIEHS]
National Toxicology Program [NTP]
Cell-based models are critical for drug discovery. Determining the natural cytotoxic effects resulting from test compounds is an essential research activity. A CellTox Green Cytotoxicity Assay to monitor cytotoxicity in real time of continues cell culture during 40 hours of the compound treatment was used to screen Tox21 10K library compounds in Hek293 cells. CellTox Green Cytotoxicity Assay is a nonlytic, homogeneous, biofluorescent method to measure cytotoxicity in cell culture after experimental manipulation. The assay system uses a proprietary asymmetric cyanine dye that is excluded from viable cells but preferentially stains the dead cell's DNA. […] Viable cells produce no appreciable increases in fluorescence. Therefore, the fluorescence signal produced by the binding interaction with dead cell DNA is proportional to cytotoxicity.
The mixture of Hek293 cell suspension and reagents were dispensed at 600cells/6 ul/well in 1536-well tissue culture treated black solid bottom plates using a Multidrop dispenser. After the assay plates were incubated at a 37 C/5% CO2 incubator for 5 hours, 23 nL of compounds dissolved in DMSO, positive and negative controls was transferred to the assay plate by a pintool work station. The plates were incubated at 37 C for 40 hours. The fluorescence intensity were measured at 0h, 8h, 16h, 24h, 32h and 40h time points using ViewLux plate reader during compound treatment.
As to `O=C1OC(=O)c2c(Br)c(Br)c(Br)c(Br)c21`, the “cytotoxicity” value was 2.18% (inactive).

`C=C(C)C(=O)OCCC(F)(F)C(F)(F)C(F)(F)C(F)(F)C(F)(F)C(F)(F)F`: the “cytotoxicity” value is -3.91% (inactive).

With `CCCCCCCCCCCCCCN(C)C`, the cytotoxicity was -21.7% [at 15.8 µM] (inactive).

On to `CC(=O)NCCO`, for which the “cytotoxicity” value is 2.83% (inactive). The same measure, in the same setting: the result for `CCN(CC)c1cccc(O)c1` reads 0.27% (inactive). Still for that read-out and setting: the value for `CCCCCCCC/C=C/C(=O)O` was 3.65% [at 35.3 µM] (inactive); that for `CCC(CO)(CO)CO` was -1.63% (inactive); that for `COC(=O)CC(C(C)=O)C(=O)OC` (stereo not given) was -3.75% (inactive).

As to `COc1ccc(-n2nc(C(F)F)cc2-c2ccc(S(C)=O)cc2)cc1` (stereo not given), the “cytotoxicity” value is -7.88% (inactive). Same read-out and setting: the value for `COc1ccc(C(=O)NCc2ccc(OCCN(C)C)cc2)cc1OC` was 1.61% [at 35.3 µM] (inactive); that for `CCC1CCC(CCC(=O)O)C1` (stereo not given) was 0.972% (inactive).

For the compound `CC(=O)c1ccc[nH]1`, the “cytotoxicity” value is 3.37% (inactive).

With `c1ccc(CNc2ncnc3c2ncn3C2CCCCO2)cc1` (stereo not given), the “cytotoxicity” value was -12.3% (inactive).

`Cc1ccc2nc(N)[nH]c(=O)c2c1Sc1ccncc1`: the “cytotoxicity” value is -1.65% [at 35.3 µM] (inactive).

With `CC(=O)OCCC(C)CC(C)(C)C` (stereo not given), the “cytotoxicity” value was 0.297% (inactive). The same measure, in the same setting: the result for `O=C(O)/C=C/c1ccc(O)c(O)c1` reads -1.81% (inactive). As to `CC[C@@H](CO)NCCN[C@@H](CC)CO`, the “cytotoxicity” value is 0.581% [at 35.3 µM] (inactive). Still for that read-out and setting: the result for `O=C(NC(Cc1cc(=O)[nH]c2ccccc12)C(=O)O)c1ccc(Cl)cc1` (stereo not given) reads -12.7% [at 35.3 µM] (inactive); that for `C=C(C)c1ccccc1`, -0.887% (inactive); that for `CCCCCCCC/C=C\CCCCCCCC(=O)OCCO`, -0.45% (inactive). Turning to `O=C(c1ccccc1)C1CCC1`, the Potency was 38.9 µM (active). In the case of `Cc1c(C2(c3cc(Br)c(O)c(Br)c3C)OS(=O)(=O)c3ccccc32)cc(Br)c(O)c1Br`, the “cytotoxicity” value is -15.8% (inactive).

For the compound `CCCCCCCCCCCCCOC(=O)CCSCCC(=O)OCCCCCCCCCCCCC`, the cytotoxicity is 6.82% [at 15.8 µM] (inactive). Still for that read-out and setting: the value for `O=C1CC[C@@H](C(=O)O)N1` was -5.24% [at 35.3 µM] (inactive); that for `CC(C)c1ccc(C#N)cc1` was 5.66% (inactive). As for `Oc1cccc2[nH]ccc12`, the “cytotoxicity” value is 2.96% [at 35.3 µM] (inactive).

Consider `Cc1oc(=O)oc1COC(=O)[C@@H]1N2C(=O)[C@@H](NC(=O)[C@H](N)c3ccccc3)[C@H]2SC1(C)C`, for which the “cytotoxicity” value is 1.15% [at 35.3 µM] (inactive). On the same count and under the same terms, the result for `CCCCCCCCCCCCCOS(=O)(=O)O` reads -2.32% (inactive); that for `CCCCCCCCCCCCCC(=O)OCC(O)CO` (stereo not given), -17.2% (inactive); that for `CC(=O)C(=O)CC(C)C`, -2.22% (inactive). Still for that read-out and setting: the value for `CCN(CC)CCNC(=O)c1cc(Cl)c(N)cc1OC` was -0.333% [at 35.3 µM] (inactive); that for `CC(C)(C)C(O)/C=C/c1ccc2c(c1)OCO2` (stereo not given) was 3.73% [at 35.3 µM] (inactive); that for `CC(C)CC(O)CC(C)C` was 1.46% (inactive). Same read-out and setting: the result for `O=C(O)c1cccc(Oc2ccccc2)c1` reads -3.77% (inactive); that for `CCCc1nc2c(C)cc(-c3nc4ccccc4n3C)cc2n1Cc1ccc(-c2ccccc2C(=O)O)cc1`, -1.53% [at 35.3 µM] (inactive). As for `COc1cc(NC(C)CCCN)c2ncccc2c1` (stereo not given), the “cytotoxicity” value was -3.36% [at 35.3 µM] (inactive). Same read-out and setting: the result for `C/C(C=O)=C\c1ccccc1` reads -1.83% (inactive); that for `CC(C)COC(=O)c1ccc(O)cc1`, -5.9% (inactive); that for `O=C(O)CO`, -0.845% (inactive). On to `CCCCC(CC)COS(=O)(=O)O` (stereo not given), for which the “cytotoxicity” value is -2.15% (inactive).
